Source: the supplement of paper PMC4206461
A number with no mark means an inactive call.

Each compound was assayed on Pseudomonas aeruginosa PA14 dppA1-A5 penta mutant + pBBR5.DppA1 (PA14_58350) (assay: respiration area under curve with compound as sole nitrogen source, 24 h (OmniLog AUC (arbitrary units)); higher = more respiration / better utilisation as nitrogen source).
Method: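 Biolog Phenotype MicroArray plates PM6-PM8: each di/tripeptide is the sole nitrogen source. Tetrazolium reduction was read in the OmniLog for 24 h at 37°C and summarised as area under the respiration curve (arbitrary units). Values below 2000 count as no respiration. Strain is the SBP penta mutant complemented with DppA1 on a plasmid under its native promoter. Lys/His/Cys peptides are excluded.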

Row | SMILES | respiration area under curve
1 | CC(C)C[C@@H](NC(=O)CNC(=O)CN)C(=O)O (plate: PM8) | 232
2 | CC(C)C[C@H](NC(=O)CNC(=O)CN)C(=O)O (plate: PM8) | 3880 (active)
